# BioA inh: M. tuberculosis BioA enzyme inhibitors, primary screen, biochemical, plate reader, single point, HTS. AID 602481, 2012. inhibition, % at 9.99 µM. hit rate 0.096% among 360,000. purified M. tuberculosis BioA enzyme; in the data active means inhibition above about 40%
# FBA Mtb inh: Mtb FBA enzyme inhibitors, primary screen, biochemical, fluorescence, strain H37Rv; Fructose-bisphosphate aldolase (Mycobacterium tuberculosis (strain ATCC 25618 / H37Rv)), …; purified M. tuberculosis FBA, fluorescence read-out; inhibition, % at 1 µM; hit rate 2.3% among 360,000;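 further: 0% = vehicle and 100% = reference inhibitor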
# FadD28 FP inh: inhibitors of FadD28 bisubstrate probe binding, primary screen, biochemical, fluorescence polarization, single point; hit rate 0.22% among 360,000; AID 588549, 2011; Mycobacterium tuberculosis FadD28 fatty-acid-AMP ligase; inhibition, % at 12.5 µM; in the data active means inhibition above about 8.5%, passing the limit was not always enough
# GDH-TPI counter-1: GDH-TPI coupling enzyme inhibitors, primary screen, artefact control for M. tuberculosis FBA inhibitor project, biochemical, absorbance, full deck; GDH-TPI coupled enzyme counterscreen, NADH absorbance; inhibition, % at 4.8 µM; hit rate 1.2% among 360,000; in the data active means inhibition above about 30%;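 further: 0% = DMSO wells and 100% = wells lacking the enzyme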
# Rv3671c protease: Rv3671c serine protease inhibitors, primary screen, biochemical, fluorescence polarization, M. tuberculosis H37Rv; AID 2606, 2010; P9WHR9; hit rate 0.048% among 320,000; inhibition, % at 5.96 µM; in the data active means inhibition above about 38%;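 further: extracellular domain of Rv3671c used as enzyme; 0% = enzyme with DMSO and 100% = no enzyme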
# Target sequence (P9WHR9 whole entry, looked up, the tested form may be a part): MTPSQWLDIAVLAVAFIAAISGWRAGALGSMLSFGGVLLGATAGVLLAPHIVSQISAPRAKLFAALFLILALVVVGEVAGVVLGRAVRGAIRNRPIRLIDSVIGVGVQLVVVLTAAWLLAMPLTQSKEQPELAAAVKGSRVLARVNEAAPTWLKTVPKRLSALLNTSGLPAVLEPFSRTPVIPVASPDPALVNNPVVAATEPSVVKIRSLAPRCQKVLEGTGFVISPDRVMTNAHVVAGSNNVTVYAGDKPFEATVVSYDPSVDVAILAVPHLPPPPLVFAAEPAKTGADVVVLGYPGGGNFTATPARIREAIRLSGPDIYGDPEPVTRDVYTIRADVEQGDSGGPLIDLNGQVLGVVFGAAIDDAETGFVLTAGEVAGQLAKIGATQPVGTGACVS
# Mtb FBA inh conf: M. tuberculosis aldolase blockers, biochemical, fluorescence, strain H37Rv, confirmation. AID 651616, 2012. hit rate 78% among 5,600. purified M. tuberculosis FBA, fluorescence read-out. inhibition, % at 1 µM. shares compounds with FBA Mtb inh;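 further: 0% = vehicle wells and 100% = reference inhibitor wells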
# GDH-TPI counter-2: GDH-TPI coupling enzyme inhibitors, artefact control for M. tuberculosis FBA inhibitor project, biochemical, fluorescence, high throughput; inhibition, % at 1 µM; shares compounds with FBA Mtb inh; hit rate 81% among 5,600; GDH-TPI coupled enzyme counterscreen; in the data active means inhibition above about 10%
# Starred values were filed as active, the others as inactive; . = no result shown; + = active, no number. Hits are enriched below; roughly 3% of the tested compounds scored in any of these assays. Unless noted, no stated cut-off is given here; in the data, active means inhibition above about 27%; inactive means the rest.
SMILES,BioA inh,FBA Mtb inh,FadD28 FP inh,GDH-TPI counter-1,Rv3671c protease,Mtb FBA inh conf,GDH-TPI counter-2
COCCn1c(-c2ccsc2)nc2c1c(=O)[nH]c(=O)n2CC(C)C,-1,5,-1,5,3,.,.
CN(C)C(=O)c1cccc(-c2ccc3c(c2)[C@H]2[C@H](CCN2C(=O)c2ccc(F)cc2)[C@@H](CO)N3C)c1,5,.,.,.,.,.,.
O=C(C[C@@H]1CC[C@H]2[C@@H](COC[C@H](O)CN2C(=O)c2ccncc2)O1)NC1Cc2ccccc2C1,-1,.,.,.,.,.,.
CCOc1ccccc1-c1cc(C(=O)N/N=C/c2ccc3c(c2)OCO3)c2ccccc2n1,-4,66*,-1,16,.,+,+
Cc1ccc2cc3cc(C(=O)NCc4ccc5c(c4)OCO5)oc3nc2c1,-1,-7,-1,26,.,.,.
Nc1c(C(=O)C2CC2)sc2nc(-c3cccs3)cc(C(F)(F)F)c12,.,57*,1,2,0,44*,30*
Cc1oc2cc([N+](=O)[O-])c(O)c([N+](=O)[O-])c2c1C(=O)c1ccc(Cl)cc1,10,72*,0,31*,-3,14,13*
CNc1nc(-c2cccs2)cc(C(F)(F)F)c1C#N,.,58*,-5,-2,-4,78*,54*
CCCNC(=O)N[C@@H]1CC[C@H](CCn2cc(C3CCCCC3)nn2)O[C@H]1CO,-3,.,.,.,.,.,.
CCOC(=O)N1CCN(C(=O)COC(=O)c2oc3ccc(OC)cc3c2C)CC1,0,48*,-4,-1,5,+,+
COc1ccc(C2CC(c3ccccc3Br)=NN2c2ccc(S(N)(=O)=O)cc2)cc1 (stereo unspecified),1,46*,0,12,.,154*,77*
COc1ccc(S(=O)(=O)N(C)C[C@H]2Oc3ccc(NC(=O)Nc4ccc(F)cc4)cc3CC(=O)N([C@H](C)CO)C[C@H]2C)cc1,-2,.,.,.,.,.,.
COc1ccc(CCN(C)C(=O)c2cc(=O)c3ccccc3o2)cc1OC,3,50*,-2,3,3,-22,-18
O=C(C[C@@H]1CC[C@H](NC(=O)c2cnccn2)[C@@H](CO)O1)NCc1ccccc1F,-1,.,.,.,.,.,.
O=C(N[C@@H]1CC[C@@H](CCNS(=O)(=O)c2cccc(Cl)c2)O[C@@H]1CO)c1ccccc1,-1,.,.,.,.,.,.
c1coc(-c2ccnc3ncnn23)c1,.,93*,0,23,-3,94*,74*
CCOc1ccc(-c2nnc(-c3ccccc3)o2)cc1,0,91*,1,4,-10,88*,74*
C[C@@H]1CN([C@H](C)CO)C(=O)c2cc(C3=CCCC3)cnc2O[C@@H]1CN(C)C(=O)Nc1ccccc1,0,.,.,.,.,.,.
Cc1cc(OCC(=O)NCc2ccncc2)c2c3c(c(=O)oc2c1)CCCC3,21,85*,-4,4,0,122*,94*
O=C(O)c1ccc2c(c1)C(=O)N(CCCCCCCN1C(=O)c3ccc(C(=O)O)cc3C1=O)C2=O,3,-1,-4,2,-7,.,.
CO[C@H]1CN(C)C(=O)c2ccc(NC(=O)C3CCCCC3)cc2OC[C@H](C)N(C(=O)c2ccccc2)C[C@H]1C,1,.,.,.,.,.,.
O=C(Nc1ccc(Cl)cn1)c1cc(S(=O)(=O)N2CCCCC2)ccc1Cl,0,77*,0,-3,5,-6,-6
Clc1ccc(-c2nnc(-c3ccco3)o2)cc1,0,72*,2,5,-18,+,+
Cc1cc(=O)oc2cc(OC(C)C(=O)N3CCOCC3)c(Cl)cc12 (stereo unspecified),0,24,-3,28,.,.,.
Cc1ccn2cc(CCNC(=O)C3CC=CCC3C(=O)O)nc2c1 (stereo unspecified),.,31*,-1,4,-4,+,+
SMILES,BioA inh,FBA Mtb inh,FadD28 FP inh,GDH-TPI counter-1,Rv3671c protease,Mtb FBA inh conf,GDH-TPI counter-2
C[C@H](CO)N1C[C@H](C)[C@@H](CN(C)C(=O)Nc2ccc(C(F)(F)F)cc2)Oc2ncc(C3=CCCC3)cc2C1=O,0,.,.,.,.,.,.
CC1(C)Cc2c(c(-c3ccccc3)[nH]c(=O)c2C#N)CS1,2,29*,0,25,-2,44*,50*
C[C@H](CO)N1C[C@H](C)[C@@H](CN(C)CC2CCCCC2)Oc2ccc(NC(=O)Cc3ccccc3)cc2C1=O,1,.,.,.,.,.,.
COCC(=O)N1CCCCN2[C@@H](CO)[C@@H](c3ccc(C#Cc4ccccc4)cc3)[C@@H]2C1,-3,.,.,.,.,.,.
C/C=C/c1ccc([C@H]2[C@@H](CO)N(C(C)=O)[C@@H]2CNC(=O)c2ccncc2)cc1,-1,.,.,.,.,.,.
Cc1noc(C)c1NC(=O)N(C)C[C@H]1Oc2c(NC(=O)NC3CCCCC3)cccc2C(=O)N([C@H](C)CO)C[C@H]1C,0,.,.,.,.,.,.
Fc1ccccc1-c1nc(NCC2CC2)nc2ccsc12,-1,42*,-4,4,.,100*,84*
Nc1c(C(=O)NCc2ccc3c(c2)OCO3)c2nc3ccccc3nc2n1CCCN1CCOCC1,.,10,0,2,8,.,.
c1cnc2nc(CSc3ncn[nH]3)cn2c1,.,88*,0,3,5,184*,144*
COc1ccc2oc(C(=O)OCC(=O)NCc3ccc(OC)c(OC)c3)c(C)c2c1,0,17,-1,-5,.,.,.
N=c1oc2cc(O)ccc2cc1C(=O)Nc1ccc(Br)cc1,-1,73*,2,16,0,23,15*
CNC(=O)/C(C#N)=C/c1c(N2CCN(c3cccc(Cl)c3)CC2)nc2c(C)cccn2c1=O,1,25,2,11,1,.,.
Cc1onc(-c2ccccc2)c1C(=O)Nc1nnc(-c2ccncc2)s1,-1,46*,-3,57*,4,67*,55*
COc1ccc(OC)c(CC(=O)Nc2ccc3c(c2)c(=O)n(C)n3Cc2cccc(C(F)(F)F)c2)c1,2,111*,-1,-5,.,36*,28*
COCCCNC(=O)c1cc(-c2cccnc2)nc2ccccc12,1,4,-1,11,7,.,.
CO[C@@H]1CN(C)C(=O)c2cc(NC(=O)NC(C)C)ccc2OC[C@H](C)N(CC2CC2)C[C@@H]1C,-4,.,.,.,.,.,.
COc1ccc(CN(C)C[C@H]2Oc3ccc(NC(=O)CCC(F)(F)F)cc3CC(=O)N([C@@H](C)CO)C[C@H]2C)cc1,-2,.,.,.,.,.,.
Cc1cccc(S(=O)(=O)N2C[C@H](O)COC[C@@H]3O[C@@H](CC(=O)NCCCN4CCOCC4)CC[C@H]32)c1,3,.,.,.,.,.,.

# Assay outcomes from PubChem BioAssay.
